“And” between values parts separate entries of the source, which are not always exact repeats. Identical values can stand only once. In all, about 5,500 compounds went through this assay and about 2,000 (36%) were called active. Not shown: some 18% with an inconclusive outcome. No stated cut-off is given here; in the data, active means normalized growth mostly below about 0.91 (no sharp cut-off); inconclusive means no clear call, values can overlap the other calls; inactive means mostly above about 0.92. This is one part of the list.
Assay: chemical genetic growth profiling, strain panel (AID 1159580);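 further: tested at 20 µM; growth read once vehicle control cultures reached saturation at 30 °C; 1 = growth at the plate median or of vehicle wells; lower values mean less growth of the strain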
Settings: S. cerevisiae deletion strains, growth OD

Measured: normalized growth

CC1(C)C(=O)C=C[C@@]2(C)C1CC(=O)[C@]1(C)C2CC[C@@]2(C)[C@H](c3ccoc3)OC(=O)[C@H]3O[C@]321 (some centres undefined)
inactive: locus YAL021C, strain ccr4, hits give low values 1.02 | locus YAL026C, strain drs2, hits give low values 0.99 | locus YAL030W, strain snc1, hits give low values 0.981 | locus YBL061C, strain skt5, hits give low values 0.975 | locus YBR009C, strain hhf1, hits give low values 1.04 | locus YBR021W, strain FUR4, hits give low values 0.992 | locus YBR023C, strain chs3, hits give low values 0.991 | locus YBR171W, strain sec66, hits give low values 0.98 | locus YBR229C, strain ROT2, hits give low values 0.999 | locus YBR231C, strain swc5, hits give low values 1.03 | locus YBR279W, strain paf1, hits give low values 1.01 | locus YCL016C, strain dcc1, hits give low values 0.988 | locus YCL029C, strain bik1, hits give low values 1.02 | locus YCL061C, strain MRC1, hits give low values 0.988 | locus YCL069W, strain vba3, hits give low values 0.977 | locus YCR088W, strain abp1, hits give low values 0.998 | locus YDL005C, strain med2, hits give low values 0.977 | locus YDL035C, strain GPR1, hits give low values 0.99 | locus YDL040C, strain nat1, hits give low values 0.977 | locus YDL074C, strain BRE1, hits give low values 0.991 | locus YDL101C, strain DUN1, hits give low values 1.01 | locus YDL134C, strain PPH21, hits give low values 1.01 | locus YDL185W, strain tfp1, hits give low values 1.01 | locus YDL192W, strain arf1, hits give low values 1.01 | locus YDR001C, strain nth1, hits give low values 0.992 | locus YDR069C, strain doa4, hits give low values 0.949 | locus YDR101C, strain arx1, hits give low values 0.991 | locus YDR137W, strain rgp1, hits give low values 0.989 | locus YDR150W, strain NUM1, hits give low values 0.995 | locus YDR159W, strain sac3, hits give low values 1 | locus YDR162C, strain NBP2, hits give low values 0.962 | locus YDR195W, strain ref2 1.02 | locus YDR297W, strain sur2, hits give low values 0.994 | locus YDR318W, strain mcm21, hits give low values 1.01 | locus YDR334W, strain swr1, hits give low values 0.988 | locus YDR335W, strain msn5, hits give low values 0.994 | locus YDR388W, hits give low values 1.02 | locus YDR392W, strain spt3, hits give low values 0.925 | locus YDR502C, strain sam2, hits give low values 1.04 | locus YEL003W, strain gim4, hits give low values 0.975 | locus YEL037C, strain rad23, hits give low values 0.989 | locus YEL061C, strain CIN8 (second series), hits give low values 0.996 | locus YEL061C, strain CIN8, hits give low values 0.986 | locus YER015W, strain faa2, hits give low values 0.975 | locus YER016W, strain bim1, hits give low values 0.966 | locus YER110C, hits give low values 1.02 | locus YER111C, strain swi4, hits give low values 0.968 | locus YER155C, strain BEM2 (second series), hits give low values 1.04 | locus YER155C, strain BEM2, hits give low values 1 | locus YER167W, strain BCK2, hits give low values 0.986 | locus YFR010W, strain ubp6, hits give low values 1.02 | locus YGL078C, strain dbp3, hits give low values 1.02 | locus YGL086W, strain mad1, hits give low values 1.01 | locus YGL167C, strain pmr1, hits give low values 0.992 | locus YGL173C, strain kem1, hits give low values 1.01 | locus YGL227W, strain vid30, hits give low values 0.994 | locus YGL240W, strain doc1, hits give low values 1.06 | locus YGL248W, strain PDE1, hits give low values 1 | locus YGL253W, strain hxk2, hits give low values 0.981 | locus YGR135W, strain pre9, hits give low values 1.05 | locus YGR252W, strain gcn5, hits give low values 1.09 | locus YHR013C, strain ard1, hits give low values 0.964 | locus YHR027C, strain rpn1, hits give low values 0.995 | locus YHR030C, strain SLT2, hits give low values 0.988 and 0.992 | locus YHR079C, strain IRE1 (second series), hits give low values 1.01 | locus YHR079C, strain IRE1, hits give low values 0.987 | locus YHR094C, strain hxt1, hits give low values 1.02 | locus YHR129C, strain ARP1, hits give low values 0.988 | locus YHR142W, strain chs7, hits give low values 0.968 | locus YHR200W, strain rpn10, hits give low values 1.01 | locus YIL066C, strain RNR3, hits give low values 0.978 | locus YIL073C, strain SPO22, hits give low values 1.04 | locus YIL125W, strain kgd1, hits give low values 0.998 | locus YIR030C, strain dcg1, hits give low values 1.01 | locus YJL092W, strain hpr5, hits give low values 0.971 | locus YJL095W, strain BCK1 (second series), hits give low values 0.976 | locus YJL095W, strain BCK1, hits give low values 1 and 0.983 | locus YJL115W, strain asf1, hits give low values 0.983 | locus YJL129C, strain trk1, hits give low values 0.952 | locus YJL134W, strain LCB3, hits give low values 0.986 | locus YJL154C, strain vps35, hits give low values 0.978 | locus YJL164C, strain tpk1, hits give low values 0.985 | locus YJL166W, strain qcr8, hits give low values 1 | locus YJL168C, strain set2, hits give low values 1 | locus YJL187C, strain SWE1 (second series), hits give low values 1.02 | locus YJR066W, strain TOR1, hits give low values 0.927 | locus YJR075W, strain HOC1, hits give low values 0.995 | locus YKL009W, strain mrt4, hits give low values 1 | locus YKL068W, hits give low values 1 | locus YKL085W, strain MDH1 (second series), hits give low values 0.992 | locus YKL085W, strain MDH1, hits give low values 0.992 | locus YKL160W, strain elf1, hits give low values 0.976 | locus YKL190W, strain CNB1, hits give low values 0.997 | locus YKR001C, strain vps1, hits give low values 1.03 | locus YKR026C, strain gcn3, hits give low values 0.998 | locus YKR091W, strain srl3, hits give low values 0.974 | locus YLL001W, strain dnm1, hits give low values 1 | locus YLL026W, hits give low values 0.997 | locus YLL041C, strain sdh2, hits give low values 0.982 | locus YLR027C, strain aat2, hits give low values 1 | locus YLR039C, strain RIC1, hits give low values 0.886 | locus YLR058C, strain SHM2, hits give low values 0.996 | locus YLR102C, strain apc9, hits give low values 1.01 | locus YLR113W, strain HOG1, hits give low values 1.01 | locus YLR221C, strain rsa3, hits give low values 1.04 | locus YLR258W, strain gsy2, hits give low values 0.976 | locus YLR262C, strain YPT6 (second series), hits give low values 0.972 | locus YLR262C, strain YPT6, hits give low values 0.897 | locus YLR268W, strain sec22, hits give low values 0.982 | locus YLR320W, strain mms22, hits give low values 1.02 | locus YLR330W, strain CHS5, hits give low values 0.994 | locus YLR342W, strain FKS1 (second series), hits give low values 0.982 | locus YLR342W, strain FKS1, hits give low values 0.98 | locus YLR357W, strain rsc2, hits give low values 0.941 | locus YLR370C, strain arc18, hits give low values 0.99 | locus YLR371W, strain rom2, hits give low values 0.998 | locus YLR384C, strain iki3, hits give low values 0.987 | locus YLR418C, strain cdc73, hits give low values 1.04 | locus YML016C, strain PPZ1, hits give low values 0.984 | locus YML032C, strain rad52, hits give low values 1.02 | locus YML120C, strain ndi1, hits give low values 0.988 | locus YML124C, strain tub3, hits give low values 1.01 | locus YMR058W, strain fet3, hits give low values 1 | locus YMR078C, strain ctf18, hits give low values 1.01 | locus YMR125W, strain sto1, hits give low values 0.973 | locus YMR129W, hits give low values 0.971 | locus YMR205C, strain PFK2, hits give low values 1.04 | locus YMR223W, strain ubp8, hits give low values 1.01 | locus YMR231W, strain pep5, hits give low values 0.982 | locus YMR307W, strain GAS1, hits give low values 0.868 | locus YNL067W, strain RPL9B, hits give low values 1.01 | locus YNL071W, strain lat1, hits give low values 1 | locus YNL128W, strain TEP1, hits give low values 0.978 | locus YNL183C, strain NPR1, hits give low values 0.931 | locus YNL209W, strain ssb2, hits give low values 0.989 | locus YNL233W, strain BNI4, hits give low values 0.987 | locus YNL248C, strain rpa49, hits give low values 0.93 | locus YNL250W, strain rad50, hits give low values 1.03 | locus YNL271C, strain bni1, hits give low values 1 | locus YNL298W, strain CLA4, hits give low values 1.03 | locus YNL307C, strain MCK1, hits give low values 1 | locus YNL322C, strain KRE1 (second series), hits give low values 0.958 | locus YNR049C, strain mso1, hits give low values 0.952 | locus YNR052C, strain pop2, hits give low values 1.03 | locus YOL006C, strain TOP1, hits give low values 0.987 | locus YOL012C, strain htz1 1.38 | locus YOL147C, strain pex11, hits give low values 1.01 | locus YOR001W, strain rrp6, hits give low values 1 | locus YOR061W, strain CKA2, hits give low values 0.991 | locus YOR069W, strain VPS5, hits give low values 0.995 | locus YOR070C, strain gyp1, hits give low values 0.995 | locus YOR080W, strain dia2, hits give low values 0.986 | locus YOR083W, strain WHI5, hits give low values 0.907 | locus YOR106W, strain vam3, hits give low values 0.955 | locus YOR136W, strain idh2, hits give low values 1.01 | locus YOR144C, strain elg1, hits give low values 1.01 | locus YOR184W, strain ser1, hits give low values 0.974 | locus YOR231W, strain MKK1, hits give low values 0.983 | locus YOR265W, strain rbl2, hits give low values 0.984 | locus YOR270C, strain vph1, hits give low values 0.993 | locus YOR290C, strain snf2, hits give low values 0.976 | locus YOR316C, strain cot1, hits give low values 1.01 | locus YPL051W, strain arl3, hits give low values 1 | locus YPL055C, strain LGE1, hits give low values 1 | locus YPL078C, strain atp4, hits give low values 0.976 | locus YPL106C, strain sse1, hits give low values 0.986 | locus YPL240C, strain hsp82, hits give low values 0.996 | locus YPL241C, strain CIN2, hits give low values 0.987 | locus YPL256C, strain CLN2, hits give low values 0.987 | locus YPR119W, strain clb2, hits give low values 1.01 | locus YPR141C, strain kar3, hits give low values 1 | locus YPR163C, strain tif3, hits give low values 1.01 | locus YPR167C, strain met16, hits give low values 1.01 | strain wtn01, hits give low values 1
